Reference: PubChem BioAssay AID1209 (Sanford-Burnham Center for Chemical Genomics, 2008)
Values joined by “and” are separate entries in the source; they are usually repeats but may differ in a detail not shown here. Equal entries are not always repeated. Hit rate of the full screen: of about 190,000 compounds, about 810 (0.43%) were called active. This is one part of a sample in which actives are shown more often than they occur. Rule as the data show it: active = inhibition above about 50%; inactive = the rest.

Biological target: Mannose-6-phosphate isomerase (Homo sapiens) (UniProt P34949)
Assay: inhibitors of human PMI, primary screen, biochemical, fluorescence intensity, coupled assay (AID 1209);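 also: plate controls were DMSO vehicle for no effect and wells lacking substrate for full effect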
Conditions: purified PMI enzyme, at 20 µM, active compounds read high

Sequence of Mannose-6-phosphate isomerase (Homo sapiens) (P34949 whole entry, looked up): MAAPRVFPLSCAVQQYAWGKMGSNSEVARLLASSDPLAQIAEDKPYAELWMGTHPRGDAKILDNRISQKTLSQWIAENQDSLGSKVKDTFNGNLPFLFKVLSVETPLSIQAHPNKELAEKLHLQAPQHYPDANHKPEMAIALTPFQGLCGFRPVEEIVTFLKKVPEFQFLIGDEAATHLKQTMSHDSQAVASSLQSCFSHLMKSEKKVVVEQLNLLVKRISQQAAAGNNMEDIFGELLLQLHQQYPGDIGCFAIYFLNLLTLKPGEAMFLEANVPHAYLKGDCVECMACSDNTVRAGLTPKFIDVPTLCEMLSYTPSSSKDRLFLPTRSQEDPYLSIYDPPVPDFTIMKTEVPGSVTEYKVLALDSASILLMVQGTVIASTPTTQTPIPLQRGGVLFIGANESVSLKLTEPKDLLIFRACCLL

SMILES	inhibition
O=C(O)[C@@H]1CSC2(CCSC2)N1 (stereo not given in full)	-0.6% (inactive)
O=c1/c(=C/c2ccccn2)sc2nc3ccccc3n12	-21.7% (inactive)
Cc1cc(C)nc(Nc2n[nH]c(-c3ccccc3C)n2)n1	3.4% (inactive)
COc1cccc2c1C(=O)c1ccc3ccccc3c1C2=O	-43.2% (inactive)
Cc1ccc(C)c(NC(=S)Nc2cccnc2)c1	-7% (inactive)
CCN1C(=O)c2cccc3c(S(=O)(=O)Nc4ccccc4)ccc1c23	-1% (inactive)
S=C(c1ccc(-c2ccccc2Cl)o1)N1CCOCC1	70.8% (active)
Oc1c(Br)cc(Br)cc1C=NCc1ccc(F)cc1	-4.2% (inactive)
CC1CCCC2(C1)NC(=S)c1c(sc3c1CCCC3)N2 (stereo not given)	74.4% (active)
CC(C)Oc1ccc2c(=O)c(-c3ccccc3)coc2c1	0.6% (inactive) and 7.3% (inactive)
Oc1ccc(-c2nc(-c3ccc(O)c(O)c3)cs2)cc1	54.3% (active)
Nc1nc2c(s1)CCc1c-2cnn1-c1ccccc1	86.9% (active)
CC(=O)N1CCc2c(sc(NC(=O)c3ccc4c(c3)OCCO4)c2C#N)C1	18.2% (inactive)
CC1CCCC/C1=N\NC(=S)Nc1ccccc1 (stereo not given)	-33.2% (inactive)
CNc1nc(-c2ccccc2)[n+](-c2ccc(C)cc2)s1	89.5% (active)
O=C(CN1C(=O)C2C3C=CC(C3)C2C1=O)Nc1ccc(F)cc1 (stereo not given)	0.9% (inactive)
O=C(Cc1cnn(-c2ccccc2)c1)c1ccc(O)c(O)c1O	70.8% (active)
CCn1nc(CC(=O)Nc2nnc(CC(=O)N3CCCC3)s2)c2ccccc2c1=O	50.5% (active)
CNC(=O)NCC12CC3CC(CC(C3)C1)C2	0% (inactive)
Cc1ccc(N(C(=O)c2cc3ccccc3oc2=O)C2C=CS(=O)(=O)C2)cc1 (stereo not given)	13.3% (inactive)
Cc1ccc(NCc2ccccc2O)cc1C	19.9% (inactive)
CC1CCCN(CCC(=O)Nc2ccc(Br)cc2)C1 (stereo not given)	-13.4% (inactive)
CCCSc1nnc2[nH]c(=O)cc(N)n12	-1.4% (inactive)
S=C(Nc1ccccc1)N1CCN(C(=S)c2ccccc2)CC1	13.6% (inactive)
COCc1c(C#N)c(NCCc2ccccc2)nc(C)c1[N+](=O)[O-]	11.3% (inactive)

SMILES	inhibition
CCN(CC)C(=O)c1ccc(/C=C/c2c[nH]c3ccccc23)[n+](C)c1	8.9% (inactive)
COC(=O)c1cc(OC)nc2c1c(=O)n(C)c(=O)n2C	-3.1% (inactive)
CCNc1nc(NCC)nc(N/N=C/c2ccc(Br)cc2)n1	-0.7% (inactive)
Cc1occc1C(=O)NNC(=O)C1CCCCC1	20.4% (inactive)
CN(C)c1ccc(C(=S)NCc2ccco2)cc1	50.7% (active)
CN=c1scc(-c2ccc(F)cc2)n1/N=C/c1ccc(O)c(O)c1	50.4% (active)
CCn1c(C)nc2cc(C(=O)N/N=C/c3cccc(OC)c3O)ccc21	5.6% (inactive)
COCc1cc(CN2CCN(C)CC2)c(O)c2ncccc12	36.7% (inactive)
Cc1cccc(OC(=O)c2cncc(Br)c2)c1	-2.9% (inactive)
O=C(Nc1ccc(Br)cc1)c1ccccc1CC[N+](=O)[O-]	17.3% (inactive)
CC1=NOC(=O)/C1=C\c1ccc(-c2ccc(Cl)c(C(=O)O)c2)o1	66.6% (active)
COc1cccc(C(c2sc3ncnn3c2O)N2CCc3ccccc3C2)c1 (stereo not given)	40.6% (inactive)
COc1ccc(C2=NN(C(=O)CSc3nnc(C)n3C)C(c3ccco3)C2)cc1 (stereo not given)	-23.9% (inactive)
CC1(C)Cc2ccccc2C2=NNC(=O)C2=N1	84% (active)
COc1ccc2c(c1)CCc1sc(NC(=O)c3ccc(C)cc3)nc1-2	19.4% (inactive)
Nc1ccn(Cc2ccc(F)cc2)n1	-1.5% (inactive)
CCOc1ccc(C(O)C(CN2CCOCC2)c2ccccc2)cc1 (stereo not given)	-4.1% (inactive)
Nc1ccc(S(=O)(=O)NC2(C(F)(F)F)NC(=O)N(c3ccccc3Cl)C2=O)cc1 (stereo not given)	3.9% (inactive)
COc1cccc(N(CC(=O)N2CCN(C)CC2)S(=O)(=O)c2ccccc2)c1	2.4% (inactive)
Clc1ccc2[nH]c3c(c2c1)CCc1cn[nH]c1-3	12.6% (inactive)
Cn1cnnc1SCc1nc(N)nc(Nc2ccccc2)n1	0.3% (inactive)
O=C(CNc1cccc2ccccc12)c1ccc([N+](=O)[O-])cc1	25.3% (inactive)
O=C(CC(SCCO)c1ccc(F)cc1)c1ccco1 (stereo not given)	4.8% (inactive)
COc1cccc(/C=N/NC(=O)c2ccccc2)c1OS(=O)(=O)c1ccccc1	2.4% (inactive)
C=CCNc1nc2c(c(=O)[nH]c(=O)n2C)n1CCCCC	2.9% (inactive)

SMILES	inhibition
COc1ccccc1NC(C)C(=O)Nc1ccc(C(C)=O)cc1 (stereo not given)	19.5% (inactive)
COC(=O)c1nc2ccc(N3CCOCC3)cc2c(C)c1C(=O)OC	23.5% (inactive)
O=[N+]([O-])c1nn(-c2ccc3c(c2)OCCO3)n(O)c1=NC1CCCCC1	6% (inactive)
CCN(CC)c1ccc(NC(=O)c2ccccc2Br)cc1S(=O)(=O)Nc1ccccc1OC	63.9% (active)
CCOC(=O)c1c(N)sc(C(N)=O)c1C	-5.6% (inactive)
CCOC(=O)c1ccccc1NC(=O)COC(=O)c1ccc(C)c(S(=O)(=O)N2CCOCC2)c1	6.5% (inactive)
Cc1cc(OCC(O)CN)ccc1Cl (stereo not given)	-8.6% (inactive)
O=C(Nc1cc(S(=O)(=O)N2CCOCC2)ccc1N1CCCC1)c1ccc2c(c1)S(=O)(=O)c1ccccc1C2=O	61% (active)
Nc1scc2c(C(=O)N/N=C/c3ccc(Cl)cc3)nn(-c3ccccc3)c(=O)c12	69.6% (active)
Cc1ccc(/C=N/n2c(C)nnc2C)cc1	3.6% (inactive)
CCOc1ccccc1NC(=O)C1CCN(S(=O)(=O)c2c(C)noc2C)CC1	5.5% (inactive)
O=C(Nc1nc2c(s1)CCCC2)c1nn(Cc2ccccc2)c(=O)c2ccccc12	0.4% (inactive)
O=C(N1CCCCCC1)n1c(Cc2ccccc2)nc2ccccc21	-0.4% (inactive)
CCOc1cc(CNC)ccc1OCC(=O)NC(C)(C)C	-7.3% (inactive)
NC(=O)c1ccc(N=C2C(=O)Nc3ccc([N+](=O)[O-])cc32)cc1	52.5% (active)
COc1ccc(N2CCC(CNS(=O)(=O)c3cccc(C(F)(F)F)c3)C2)cc1 (stereo not given)	65.5% (active)
C=CCN1C(=O)N/C(=C/c2ccccc2OCC(=O)Nc2ccc(F)cc2)C1=O	2.1% (inactive)
Cc1cc(C)n2nc[n+](C)c2n1	72.6% (active)
CCOC(=O)c1c(C)n(C)c2ccc(OCC(N)=O)cc12	16.5% (inactive)
CCCCCC(=O)Nc1ccc2ccccc2c1	16.7% (inactive)
O=C(CN1CCN(c2ccccc2)CC1)Nc1ccc(-n2cnnn2)cc1	108% (active)
Cc1c(C)n(C(=O)CN2CCC(C(N)=O)CC2)c2ccccc12	7.2% (inactive)
c1ccc(C2=Nn3c(nnc3-c3n[nH]c4c3CCC4)SC2)cc1	8% (inactive)
NCCCNC(=O)c1ccc(/C=N/O)nc1	0.9% (inactive)
O=[N+]([O-])C1=CC=C2C(=NC3(CCCCC3)N2O)C1=NCCc1ccccc1	62.9% (active)

SMILES	inhibition
O=C(COc1ccc(Cl)cc1)NCC(=O)N/N=C/c1cccs1	2.8% (inactive)
CCCCCN(C(=O)NC(=O)Nc1nncs1)S(C)(=O)=O	-0.4% (inactive)
CCSc1nnc(NC(=O)c2ccc(S(=O)(=O)N(C)C)cc2)s1	-9.1% (inactive)
COc1ccc(NC(=O)c2ccc3nccnc3c2)cc1	-5.2% (inactive)
C[n+]1ccc(/C=C/c2ccccc2O)c2ccccc21	12.3% (inactive)
O=C(O)CCC(=O)N1CCN(c2ccc(C(=O)c3ccc(F)cc3)cc2)CC1	2.5% (inactive)
O=C(CN1CCN(Cc2ccccc2)CC1)Nc1ccc(-n2cnnn2)cc1	-1.5% (inactive)
CCN=c1scc(C)n1/N=C/c1cc(Br)c(O)c(Br)c1	-24.9% (inactive)
COc1ccc(/C=C(\C#N)C(=O)OCC(=O)NCc2ccccc2)cc1	0.9% (inactive)
Cc1ccc(SCCC(=O)NCCSCc2ccco2)cc1	7.9% (inactive)
Cc1cc(C)c(S(=O)(=O)/N=C2/C=C(SCC(=O)O)C(=O)c3ccccc32)cc1C	-23.3% (inactive)
CCOc1ccccc1C1CC(=O)NC(SCC(=O)Nc2nccs2)=C1C#N (stereo not given)	-8.2% (inactive)
CCOC(=O)c1c(-c2ccc(C)cc2)csc1/N=C/N(C)C	12.2% (inactive)
Cc1nc(NC(=O)c2ccccc2)sc1-c1csc(Nc2ccc(F)cc2)n1	45% (inactive)
Cc1cccc(N2C(=O)SC(SC(=Nc3ccccc3)Nc3ccccc3)C2=O)c1 (stereo not given)	52.5% (active)
NC(N)=Nc1nc(C2COc3ccccc3O2)cs1 (stereo not given)	-4% (inactive)
CCN(CC)S(=O)(=O)c1cccc(C(=O)N/N=C/c2cc(OC)c(O)c(OC)c2)c1	19.2% (inactive)
COc1cc(/C=N/Nc2nc(N3CCCC3)nc(N3CCCC3)n2)ccc1O	7.9% (inactive)
COc1ccc(C(=O)CCC(C)(C)[N+](=O)[O-])cc1	-6.3% (inactive)
COc1ccc(CNC(=O)CCCNS(=O)(=O)c2cccc3nonc23)cc1	13% (inactive)
CN(C(=O)CS(=O)(=O)c1cn(CC(=O)N2CCOCC2)c2ccccc12)c1ccccc1	-4.3% (inactive)
CCOc1cc(C2CC(=O)N3CN(C4CCCCC4)CSC3=C2C#N)ccc1O (stereo not given)	54.5% (active)
CC(=O)Nc1ccc(/C=N/Nc2nc3ccccc3[nH]2)cc1	20.8% (inactive)
Cc1ccc(NC(=O)CSc2nnc(C)c(=O)n2N)cc1	-5.9% (inactive)
CC(C)(C)CC(C)(C)NC(=S)Nc1ccc2nc(-c3ccccn3)c(-c3ccccn3)nc2c1	-21.7% (inactive)
